# Source: PubChem BioAssay AID1508625 (Wald Lab, School of Medicine, Case Western Reserve …, 2021)
# Assay: enhancers of NK cell killing of ovarian tumor cells, primary screen, imaging, OVCAR3, primary NK cells, calcein-AM imaging (AID 1508625);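 note: compound given to NK cells 16 h before adding targets at 1.5 to 1 ratio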
# Details: OVCAR3 lysis by primary NK cells, at 5 µM; z-score: measured here: robust Z-score, single-point normalisation
SMILES,"corrected activity, negative = more killing [%]",z-score
O=C1OC(c2cccc(Cl)c2)=NC1=Cc1ccc(Br)o1,-4.19,-1.78
COc1ccc(OC)c(NC(=O)C(N)=O)c1,1.08,0.459
CCCOc1ccc(C(=O)Nc2ccc3oc(-c4ccccc4)nc3c2)cc1,-3.03,-1.07
Cc1cccc(OCCn2c(=N)n(CC(N)=O)c3ccccc32)c1,-6.66,-1.99
CC(=O)Nc1ccc(S(=O)(=O)NCc2ccc(C(=O)O)cc2)cc1,-5.84,-1.58
CCOC(=O)Cc1ccc(N(Cc2cccs2)S(=O)(=O)c2ccc([N+](=O)[O-])cc2)cc1,-7.32,-1.98
Cn1c(SCC(=O)Nc2cc(C(F)(F)F)ccc2Cl)nc2c([nH]c3ccccc32)c1=O,-6.37,-1.58
Cc1cc(C)cc(-n2cnc3cc(C(=O)NC4CCCCC4C)ccc32)c1 (configuration not stated),-2.86,-0.771
Cc1c(N=Cc2c[nH]c3ccccc23)cccc1[N+](=O)[O-],-2.05,-0.872
O=C(O)CN1C(=O)c2ccc(C(=O)O)cc2C1=O,-5.22,-1.62
CCSc1ccc(NC(=O)CC2c3ccccc3Oc3ccccc32)cc1,-7.71,-2.39
COc1cc(C(=O)N2N=C(C3CC3)CC2(O)C(F)(F)F)cc(OC)c1OC (configuration not stated),-3.44,-1.41
COCCOC(=O)C1=C(C)N(C)C(=O)NC1c1ccccc1Cl (configuration not stated),-3.72,-1.32
Cc1c(Cl)cccc1N=Cc1ccc(O)cc1,-1.33,-0.563
CCN1C(=O)c2cccc3c(NC(=O)C45CC6CC(CC(C6)C4)C5)ccc1c23,-12.5,-2.63
COc1cccc(CCNc2ccc(N3C(=O)C4CCC(C)CC4C3=O)cc2[N+](=O)[O-])c1 (configuration not stated),-3.2,-1.17
c1nc(N2CCCCCC2)c2[nH]cnc2n1,-0.464,-0.115
CCOC(=O)c1c(N)sc(C(=O)Nc2cc(C)ccc2C)c1C,-5.05,-1.57
CCCc1cc(=O)oc2cc3oc4c(c3cc12)CCCC4,-1.47,-0.438
COc1ccc(C(O)=C2C(=O)C(=O)N(c3ccccn3)C2c2ccc(C(C)C)cc2)cc1 (configuration not stated),-1.15,-0.498
O=c1oc(-c2ccc(Oc3ccc([N+](=O)[O-])cc3)cc2)nc2ccccc12,-1.57,-0.62
CC(C)c1ccc(CNc2c([N+](=O)[O-])c(=O)oc3ccccc23)cc1,-0.839,-0.312
Cc1cccc(C)c1NC(=O)c1sc2[nH]c(=O)c(C(=O)O)cc2c1N,-3.74,-0.931

SMILES,"corrected activity, negative = more killing [%]",z-score
CCOc1ccc(-c2n[nH]c(C(=O)NN=Cc3cccnc3)c2C)cc1,-3.11,-1.36
O=C1c2ccccc2C(=O)N1CCCCCCN1CCN(c2cccc(Cl)c2)CC1,-4.02,-0.848
O=C(Nc1ccccc1[N+](=O)[O-])C12CC3CC(CC(C3)C1)C2,-1.55,-0.55
O=C1C(=O)N(CO)C(c2ccccc2)C1=C(O)c1ccccc1 (configuration not stated),-3.26,-1.23
O=C1OC(c2cccc(Cl)c2)=NC1=Cc1ccc(F)cc1,-4.47,-1.9
CCC(Oc1ccccc1)C(=O)N1CCC(C(N)=O)CC1 (configuration not stated),-2.95,-1.64
CCOC(=O)c1ccc(NC(=O)C(=O)N2CCCC2)cc1,-5.89,-2.55
COc1cccc(-n2c(SCC(=O)Nc3ccccc3F)nc3c([nH]c4ccccc43)c2=O)c1,-10.8,-2.69
O=C(Nc1ccc2c(c1)CCC2)c1ccc2c(=O)n(C3CCCCC3)c(=S)[nH]c2c1,-2.41,-0.766
CCOC(=O)C1C(c2ccccc2)NC(=S)NC1(O)C(F)(F)F (configuration not stated),-1.39,-0.43
O=C(NC1CCCC1)c1c[nH]c2ccc(S(=O)(=O)Nc3cccc(C(F)(F)F)c3)cc2c1=O,-7.02,-1.72
O=C(Nc1cc([N+](=O)[O-])ccc1Cl)c1cnc2n(c1=O)CCS2,-1.04,-0.332
N#CCCCSc1nnnn1-c1ccccc1,-7.28,-2.25
Cc1ccc(C2C(=C(O)c3ccc(Cl)cc3)C(=O)C(=O)N2CCCn2ccnc2)cc1 (configuration not stated),-3.13,-1.2
O=C(Oc1ccccc1C(=S)N1CCOCC1)c1ccc([N+](=O)[O-])cc1,4.47,1.39
O=c1c2cc3c(cc2nc(SCc2cccc(F)c2)n1Cc1ccco1)OCO3,-3.76,-0.995
CC(=O)c1cccc(NC(=O)C2CCN(C(=O)c3ccc(F)cc3)CC2)c1,-3.29,-1.22
O=C(c1ccc(Cn2c(=S)[nH]c3cc4c(cc3c2=O)OCO4)cc1)N1CCC(N2CCCCC2)CC1,-3.36,-0.889
COc1ccc(CNC(=O)Cn2c(=S)[nH]c3ccccc3c2=O)cc1,-4.59,-1.22
O=C(Cn1cnc2sc3c(c2c1=O)CCCC3)NCCCC(=O)Nc1ccccc1F,-3.19,-1.01
CCC(CC)NC(=O)c1cccc(OC)c1OC,-0.109,-0.0486
Cc1cc(C)c(S(=O)(=O)NCc2ccc(C(=O)NCCc3ccc(Cl)cc3)cc2)c(C)c1,-5.64,-1.38
CCN(CC)CCCn1c(=S)[nH]c2cc(C(=O)OC)ccc2c1=O,-3.76,-0.997

SMILES,"corrected activity, negative = more killing [%]",z-score
Cc1c(C(=O)NCc2ccc(F)cc2)sc2ncn(Cc3ccccc3Cl)c(=O)c12,-2.74,-0.998
COc1ccccc1Cn1c(=S)[nH]c2cc(Cl)ccc2c1=O,-3.97,-1.05
CCCOc1ccc(C(=O)Nc2ccc3nn(-c4ccc(OCC)cc4)nc3c2)cc1,-3.37,-1.2
Cc1sc(NC(=O)C2c3ccccc3Oc3ccccc32)c(C(N)=O)c1C,-5.26,-2.16
COC(=O)c1ccc(COC(=O)c2ccc([N+](=O)[O-])c(C)c2)cc1,-0.897,-0.499
CC(C)NC1CCCc2c1[nH]c1ccc([N+](=O)[O-])cc21 (configuration not stated),-0.558,-0.244
O=C(Nc1ccccc1-c1nc2ccccc2[nH]1)c1ccc(S(=O)(=O)N2CCCC2)cc1,0.864,0.306
O=C1CCC(=O)N1c1ccc(NCc2ccc(Cl)cc2)c([N+](=O)[O-])c1,-4.48,-1.63
Cc1nc2sccn2c1C(=O)NN=Cc1ccc(C(C)C)cc1,-4.02,-1.71
CCCc1sc(N2CCN(C(=O)c3ccccc3)CC2)nc1-c1ccccc1,-5.71,-1.77
COc1ccccc1N1CCN(C(=O)NC2CCCCC2)CC1,-0.143,-0.0428
CCN(CC)c1cc(O)c2c(c1N)C(=O)c1ccccc1C2=O,-2.05,-0.772
O=C(Nc1cc2c(cc1C(=O)c1ccc(Br)cc1)OCCO2)c1ccc(Cl)cc1,-4.2,-1.3
CC1CC(C)CN(C(=O)c2c[nH]c3ccc(S(=O)(=O)N4CCOCC4)cc3c2=O)C1 (configuration not stated),-2.85,-1.04
O=C(Nc1ccc(Cl)cc1)c1ccc(F)c(S(=O)(=O)N2CCOCC2)c1,-4.69,-1.77
COC(=O)c1cc(NC(=O)C2(S(=O)(=O)c3ccc(C)cc3)CC2)cc(C(=O)OC)c1,-4.1,-1.16
O=C(Nc1ccccc1Cl)c1cccc([N+](=O)[O-])c1,-1.44,-0.51
CCCSc1nc2c([nH]c3ccccc32)c(=O)n1-c1ccc(OC)cc1,-5.59,-1.39
CC(=O)NCCNC(=O)c1ccc(Cn2c(=S)[nH]c3cc4c(cc3c2=O)OCO4)cc1,-3.96,-1.05
O=C(Nc1ccc(Br)cc1)c1ccccc1I,-1.25,-0.444
O=C(COc1ccccc1Br)NN=Cc1ccccc1Br,-7.58,-2.41
CCOC(=O)Cc1ccc(N(Cc2ccccc2)S(=O)(=O)c2cc(C)ccc2C)cc1,-11.3,-3.06
COc1ccc(C)cc1NC(=O)c1cc(S(=O)(=O)NC2CCCCC2C)ccc1F (configuration not stated),-0.89,-0.24

SMILES,"corrected activity, negative = more killing [%]",z-score
Cc1ccc2nc(NC(=O)COC(=O)c3ccc(Br)o3)sc2c1,-3.82,-1.44
CCOc1ccc(C(=O)N2CCc3cc(OC)c(OC)cc3C2)cc1,-2.29,-0.852
CCCOc1cccc(C(=O)Nc2ccc3nn(-c4ccc(OC)cc4)nc3c2)c1,-3.41,-1.21
O=C(CCn1c(SCc2ccccc2Cl)nc2cc3c(cc2c1=O)OCO3)N1CCN(c2ccccc2)CC1,-5.52,-1.46
CC1=NN(C(=O)c2ccc(C(N)=O)cc2)C(O)(C(F)(F)F)C1 (configuration not stated),-1.91,-0.786
COc1ccc(Cn2c(=S)[nH]c3cc(C(=O)N4CCCCC4)ccc3c2=O)cc1,-8.39,-2.67
COC(=O)c1ccc(NC(=O)CN2CCN(CC#N)CC2)cc1,-5.45,-2.05
O=C1C2CC=C(Cl)CC2C(=O)N1CC1OCCc2ccccc21 (configuration not stated),-3.37,-1.29
Cc1ccc(NC(=O)CSc2nnc(N3C(=O)c4ccccc4C3=O)s2)c(C)c1,-5.41,-1.68
O=C1c2cccc([N+](=O)[O-])c2C(=O)N1C1C(=O)N(c2cccc(C(F)(F)F)c2)C1c1ccc(F)cc1 (configuration not stated),-1.05,-0.327
COc1ccc(S(=O)(=O)NCc2ccc(C(=O)N(C)Cc3ccco3)cc2)cc1,-7.7,-1.89
O=C(NN=Cc1ccc[nH]1)C(O)c1ccccc1 (configuration not stated),-2.59,-0.823
CCc1noc(C)c1C(=O)N1CC(C)OC(C)C1 (configuration not stated),-2.62,-1.08
Cc1nc2ccccc2n1Cc1cccc2ccccc12,-3.88,-2.01
CC(C)c1ccc(NC(=O)C2c3ccccc3C(=O)N(C)C2c2cccs2)cc1 (configuration not stated),-7.64,-1.9
Cc1[nH]c2ccccc2c(=O)c1CN(C)Cc1ccccc1,0.566,0.175
N#Cc1c2c(c(-n3ccnc3)n3c1nc1ccccc13)CCC2,-2.49,-0.772
COC(=O)c1ccc(CN2CCN3CCCC3C2C)cc1 (configuration not stated),-3.15,-1.38
COc1cc2c(cc1NC(=O)C(C)c1ccc([N+](=O)[O-])cc1)oc1ccccc12 (configuration not stated),-2.25,-1.25
CCOc1cc(C(=S)N2CCOCC2)ccc1OC(=O)Cc1ccccc1,-7.5,-2.32
Cc1cc([N+](=O)[O-])ccc1N=Cc1ccc(Br)s1,-2.22,-0.944
O=C(Nc1ccc(Cc2ccncc2)cc1)C1CCC(N2C(=O)C3CC=CCC3C2=O)CC1 (configuration not stated),-4.96,-1.89
